Records with an inconclusive call do not appear. Where a call stands in place of a potency, no number is given. Some compounds were tested as several samples or in several runs, with calls that do not always agree. Calls of active or inactive are those of the source. Calls follow the shape of the dose curve; as a rule, active = well fitted cell-killing curve with a large enough effect in the repeat runs; inconclusive = weak or mixed curves, or effect the other way; inactive = no such curve, though single readings can be large or run the other way.
Potency is read from the fitted curve at half-maximal effect.

The nature of this experiment: qHTS assay to identify small molecule agonists of the RXR signaling pathway - cell viability counter screen (AID 1159529). Also: nearly all actives have a fitted effect of over 50% in size. The conditions noted are these: RXR-alpha-bla HEK293T viability, CellTiter-Glo, 16 h; series mostly up to 76.8 µM. From the text:
National Center for Advancing Translational Sciences [NCATS]
NIH Chemical Genomics Center [NCGC]
U.S. Environmental Protection Agency [EPA]
National Institutes of Environmental Health Sciences [NIEHS]
National Toxicology Program [NTP]
U.S. Food and Drug Administration [FDA]
The Retinoid X receptor (RXR), a nuclear hormone receptor expressed in liver, spleen, placenta, epidermis, central nervous system. These receptors are able to form homo and heterodimers with other nuclear receptors and due to this heterodimerizing ability, RXR functions as master regulators producing diverse physiological effects. Three subtypes of RXR exist; alpha, beta and gamma. Retinoid X receptor alpha (RXR-alpha) has potential roles in metabolic signaling pathways, skin alopecia, dermal cysts, cardiac development, insulin sensitization etc. Therefore screening environmental chemicals on RXR-alpha signaling can be used for the studies focused on such therapeutic applications. For quantification of RXR-alpha ligands signaling, GeneBLAzer RXR alpha-UAS-bla HEK 293T (Life Technologies, Carlsbad, CA) cells containing a beta-lactamase reporter-gene under control of Retinoid X receptor-alpha response element were used to screen Tox21 10K library. The cytotoxicity of the Tox21 compound library against the RXR-alpha HEK 293T cell line was tested in parallel by measuring cell viability using CellTiter-Glo assay (Promega Corporation, Madison, WI) in the same wells.
Tox21 Assay Protocol Summary:
RXR-alpha HEK 293T cells were dispensed at 2,000 cells/6 uL of assay medium containing 2% charcoal-stripped FBS using a Multidrop Combi (ThermoFisher Scientific, Waltham, MA) dispenser. The assay was performed in black wall/clear-bottom 1536-well plates (Greiner Bio-One North America Inc. Monroe, NC). Tetraoctyl ammonium bromide was used as a positive control in the cytotoxicity screen. After the assay plates were incubated at 37 C and 5% CO2 for 5 hr, 23 nL of compounds dissolved in DMSO, positive control or DMSO only were transferred to the assay plate by a Pintool station (Kalypsys, San Diego, CA). The assay plates were incubated at 37 C and 5% CO2 for 16 hr. One uL of LiveBLAzer B/G FRET substrate (Life Technologies) was added using a Flying Reagent Dispenser (FRD) (Aurora Discovery, San Diego, CA) and the plates were incubated at room temperature for 2 hr. Fluorescence intensity (405 nm excitation, 460/530 nm emission) was measured using an Envision plate reader (PerkinElmer, Shelton, CT). For cytotoxicity, 4 uL/well of CellTiter-Glo reagent was added into the assay plates using an FRD. After 30 min incubation at room temperature, the luminescence intensity was measured using a ViewLux plate reader (PerkinElmer).
(Quantitative high-throughput screening tests each substance at several concentrations.)
Regarding `COC(C)COC(C)COC(C)CO` (stereo not given), the Potency result was “inactive”.
Next, `Nc1ncnc2nc[nH]c12`: “inactive”; `CN1C(C(=O)Nc2ccccn2)=C(O)c2ccccc2S1(=O)=O`: “inactive”; `CC(=O)Oc1ccccc1C(=O)Nc1ncc([N+](=O)[O-])s1`: “inactive”.
The entry for `CC(C)(C)NC(=O)[C@H]1CC[C@H]2[C@@H]3CC[C@H]4NC(=O)C=C[C@]4(C)[C@H]3CC[C@]12C` is “inactive”; for `CN(C)C(=N)N=C(N)N` it is “inactive”.
`Nc1ccc(Nc2ccccc2)cc1`: the Potency result is “inactive”.
Next, `c1ccc2sc(SSN3CCOCC3)nc2c1`: “inactive”; `O=c1oc(=O)c2cc3c(=O)oc(=O)c3cc12`: “inactive”; `OC(CCl)CCl`: “inactive”.
Regarding `C=CC(C)(CCC=C(C)C)OC(C)=O` (stereo not given), the Potency entry was “inactive”.
Next, `CC(CCC(=O)O)(c1ccc(O)cc1)c1ccc(O)cc1`: “inactive”; `CNCCCC12CCC(c3ccccc31)c1ccccc12`: 21.9 µM (active) and inactive; `Nc1ncn([C@@H]2O[C@H](CO)[C@@H](O)[C@H]2O)c(=O)n1`: “inactive”.
For the molecule `c1cc(-c2ccncc2)ccn1`, the Potency result was “inactive”.
The entry for `C=C(C)C1CC=C(C)CC1` (stereo not given) is “inactive”.
Next, `O=CCCCC=O`: “inactive”; `CC(C)CC(C)(O)C#CC(C)(O)CC(C)C` (stereo not given): “inactive”.
Next, `Cc1c(C(N)=O)cc([N+](=O)[O-])cc1[N+](=O)[O-]`: “inactive”.
Regarding `CCCc1c(OCCCCc2nn[nH]n2)ccc(C(C)=O)c1O`, the Potency entry is “inactive”.
The entry for `CC(=O)C1(C)CC2=C(CCCC2(C)C)CC1C` (stereo not given) is “inactive”; for `COc1ccccc1/C=C/C=O` it is “inactive”; for `Cc1ccc2c(n1)Oc1ccc(C(C)C(=O)OCC(=O)N(C)C)cc1C2` (stereo not given) it is “inactive”.
For the molecule `Cc1cccc([N+](=O)[O-])c1C`, the Potency entry is “inactive”.
On to `CCCCC(CC)COP(=O)(OCC(CC)CCCC)OCC(CC)CCCC` (stereo not given), for which the Potency result is “inactive”.
The entry for `CC1=CCC(C(C)(C)O)CC1` (stereo not given) is “inactive”; for `OCCO` it is “inactive”.
Next, `CN(C)c1nc(N(C)C)nc(N(C)C)n1`: “inactive”.
Regarding `CCCCC/C=C/C=C/C=O`, the Potency entry is “inactive”.
Consider `COc1c(Cl)c(Cl)c(Cl)c(Cl)c1Cl`, for which the Potency result was “inactive”.
Regarding `COC(=O)Nc1nc2ccc(S(=O)c3ccccc3)cc2[nH]1` (stereo not given), the Potency result is “inactive”.
The figure for `Brc1cc(Oc2cc(Br)c(Br)c(Br)c2Br)c(Br)c(Br)c1Br` is 1.39 µM (active) and inactive; for `c1ccc(Nc2ccccc2)cc1` it is “inactive”; for `O=C(OCc1ccccc1)c1ccccc1O` it is “inactive”.
Next, `COc1ccc(OC)c(C(O)CNC(=O)CN)c1` (stereo not given): “inactive”.
For `Cc1c(OCC(F)(F)F)ccnc1CS(=O)c1nc2ccccc2[nH]1` (stereo not given), the Potency result was “inactive”.
Consider `C#C[C@]1(O)CC[C@H]2[C@@H]3CCC4=Cc5oncc5C[C@]4(C)[C@H]3CC[C@@]21C`, for which the Potency was 21.9 µM (active).
`CC(=O)c1ccccn1`: the Potency result was “inactive”.
Next, `CC(C)=CCCC(C)CCO` (stereo not given): “inactive”.
As for `COc1cc([C@@H]2c3cc4c(cc3[C@H](O)[C@H]3COC(=O)[C@H]23)OCO4)cc(OC)c1OC`, the Potency entry was “inactive”.

These data come from PubChem BioAssay (Tox21).
